Results published in the supplement of paper PMC6992640.

tested on: HCI01 (cells of a triple-negative basal-like breast cancer xenograft); test: cell viability of combination (% of vehicle); higher = less cytotoxic; conditions: 1 µM; 72 h; partner dose: 10 nM
Description: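 PDX cells were treated for 72 h with each drug at 1 µM plus afatinib (10 nM; 1 µM for WHIM30). Luciferase viability is expressed as percent of vehicle.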

Going from CC(O)C(=O)O.CCOc1ccc2nc3cc(N)ccc3c(N)c2c1.O [Ethacridine lactate monohydrate] + CN(C)C/C=C/C(=O)Nc1cc2c(Nc3ccc(F)c(Cl)c3)ncnc2cc1O[C@H]1CCOC1 [Afatinib] to CCOC(=O)c1c(CSc2ccccc2)n(C)c2cc(Br)c(O)c(CN(C)C)c12.Cl [Arbidol HCl] + CN(C)C/C=C/C(=O)Nc1cc2c(Nc3ccc(F)c(Cl)c3)ncnc2cc1O[C@H]1CCOC1 [Afatinib], the “cell viability of combination” value rises from 52.5 to 55.3.

Going from O=C(c1ccc(F)c(F)c1Nc1ccc(I)cc1F)N1CC(O)(C2CCCCN2)C1 (stereo unspecified) [Cobimetinib] + CN(C)C/C=C/C(=O)Nc1cc2c(Nc3ccc(F)c(Cl)c3)ncnc2cc1O[C@H]1CCOC1 [Afatinib] to Cn1cnc2c(F)c(Nc3ccc(Br)cc3F)c(C(=O)NOCCO)cc21 + CN(C)C/C=C/C(=O)Nc1cc2c(Nc3ccc(F)c(Cl)c3)ncnc2cc1O[C@H]1CCOC1 [Afatinib], the “cell viability of combination” value falls from 42.2 to 40.5.

First: CCOc1cc2ncc(C#N)c(Nc3ccc(OCc4ccccn4)c(Cl)c3)c2cc1NC(=O)C=CCN(C)C [Neratinib (HKI-272)] + CN(C)C/C=C/C(=O)Nc1cc2c(Nc3ccc(F)c(Cl)c3)ncnc2cc1O[C@H]1CCOC1 [Afatinib]
Second: CN1CCC(COc2cnc(-c3cccc(Cn4nc(-c5cccc(C#N)c5)ccc4=O)c3)nc2)CC1 + CN(C)C/C=C/C(=O)Nc1cc2c(Nc3ccc(F)c(Cl)c3)ncnc2cc1O[C@H]1CCOC1 [Afatinib]
The “cell viability of combination” value of the first is higher: 60.9 for the first, 39.9 for the second.

Going from CC(NCCCc1cccc(C(F)(F)F)c1)c1cccc2ccccc12.Cl (stereo unspecified) [Cinacalcet HCl] + CN(C)C/C=C/C(=O)Nc1cc2c(Nc3ccc(F)c(Cl)c3)ncnc2cc1O[C@H]1CCOC1 [Afatinib] to Cc1cccc(CN2CCN(C(c3ccccc3)c3ccc(Cl)cc3)CC2)c1.Cl.Cl (stereo unspecified) [Meclizine 2HCl] + CN(C)C/C=C/C(=O)Nc1cc2c(Nc3ccc(F)c(Cl)c3)ncnc2cc1O[C@H]1CCOC1 [Afatinib], the “cell viability of combination” value rises from 58.1 to 65.4.

Going from Cc1c(Cl)cccc1Nc1ccccc1C(=O)O [Tolfenamic Acid] + CN(C)C/C=C/C(=O)Nc1cc2c(Nc3ccc(F)c(Cl)c3)ncnc2cc1O[C@H]1CCOC1 [Afatinib] to CC(C)CC(NC(=O)C(NC(=O)c1cccc(-c2ccccc2)n1)C(C)O)B(O)O (stereo unspecified) + CN(C)C/C=C/C(=O)Nc1cc2c(Nc3ccc(F)c(Cl)c3)ncnc2cc1O[C@H]1CCOC1 [Afatinib], the “cell viability of combination” value falls from 57.3 to 34.1.

First: CC[C@H](C)[C@H]1O[C@]2(CC[C@@H]1C)C[C@@H]1C[C@@H](C/C=C(\C)[C@@H](O[C@H]3C[C@H](OC)[C@@H](O[C@H]4C[C@H](OC)[C@@H](O)[C@H](C)O4)[C@H](C)O3)[C@@H](C)/C=C/C=C3\CO[C@@H]4[C@H](O)C(C)=C[C@@H](C(=O)O1)[C@]34O)O2 [Ivermectin] + CN(C)C/C=C/C(=O)Nc1cc2c(Nc3ccc(F)c(Cl)c3)ncnc2cc1O[C@H]1CCOC1 [Afatinib]
Second: CO[C@H]1C[C@@H]2CC[C@@H](C)[C@@](O)(O2)C(=O)C(=O)N2CCCC[C@H]2C(=O)O[C@H]([C@H](C)C[C@@H]2CC[C@@H](O)[C@H](OC)C2)CC(=O)[C@H](C)/C=C(\C)[C@@H](O)[C@@H](OC)C(=O)[C@H](C)C[C@H](C)/C=C/C=C/C=C/1C [Rapamycin (Sirolimus)] + CN(C)C/C=C/C(=O)Nc1cc2c(Nc3ccc(F)c(Cl)c3)ncnc2cc1O[C@H]1CCOC1 [Afatinib]
The “cell viability of combination” value of the first is lower: 46 for the first, 51 for the second.

Compared with CCC(=C(c1ccccc1)c1ccc(OCCN(C)C)cc1)c1ccccc1.O=C(O)CC(O)(CC(=O)O)C(=O)O [Tamoxifen Citrate] + CN(C)C/C=C/C(=O)Nc1cc2c(Nc3ccc(F)c(Cl)c3)ncnc2cc1O[C@H]1CCOC1 [Afatinib], COC(=O)NC(C(=O)NC(Cc1ccccc1)C(O)CN(Cc1ccc(-c2ccccn2)cc1)NC(=O)C(NC(=O)OC)C(C)(C)C)C(C)(C)C (stereo unspecified) [Atazanavir] + CN(C)C/C=C/C(=O)Nc1cc2c(Nc3ccc(F)c(Cl)c3)ncnc2cc1O[C@H]1CCOC1 [Afatinib] is lower in “cell viability of combination” value: 65 for the first, 48.8 for the second.

Compared with CCCCCCCCc1ccc(CCC(N)(CO)CO)cc1.Cl [Fingolimod (FTY720)] + CN(C)C/C=C/C(=O)Nc1cc2c(Nc3ccc(F)c(Cl)c3)ncnc2cc1O[C@H]1CCOC1 [Afatinib], CCCCCCCCCCCCCCCCOP(=O)([O-])OCC[N+](C)(C)C [Miltefosine] + CN(C)C/C=C/C(=O)Nc1cc2c(Nc3ccc(F)c(Cl)c3)ncnc2cc1O[C@H]1CCOC1 [Afatinib] is higher in “cell viability of combination” value: 53.7 for the first, 56.7 for the second.

Going from COc1ccc(C[C@H](N)C(=O)N[C@@H]2[C@H](O)[C@H](n3cnc4c(N(C)C)ncnc43)O[C@@H]2CO)cc1.Cl.Cl [Puromycin dihydrochloride] + CN(C)C/C=C/C(=O)Nc1cc2c(Nc3ccc(F)c(Cl)c3)ncnc2cc1O[C@H]1CCOC1 [Afatinib] to Nc1ncn(C2OC(CO)C(O)C2O)c(=O)n1 (stereo unspecified) [5-Azacytidine] + CN(C)C/C=C/C(=O)Nc1cc2c(Nc3ccc(F)c(Cl)c3)ncnc2cc1O[C@H]1CCOC1 [Afatinib], the “cell viability of combination” value falls from 69.5 to 53.5.

Compared with CCN(CC)CCCC(C)Nc1ccnc2cc(Cl)ccc12.O=P(O)(O)O.O=P(O)(O)O (stereo unspecified) [Chloroquine diphosphate] + CN(C)C/C=C/C(=O)Nc1cc2c(Nc3ccc(F)c(Cl)c3)ncnc2cc1O[C@H]1CCOC1 [Afatinib], CCOC(=O)C1=C(COCCN)NC(C)=C(C(=O)OC)C1c1ccccc1Cl (stereo unspecified) [Amlodipine] + CN(C)C/C=C/C(=O)Nc1cc2c(Nc3ccc(F)c(Cl)c3)ncnc2cc1O[C@H]1CCOC1 [Afatinib] is higher in “cell viability of combination” value: 44.6 for the first, 58.2 for the second.

First: C=C1C(=CC=C2CCCC3(C)C2CCC3C(C)CCCC(C)C)CC(O)CC1O (stereo unspecified) [Alfacalcidol] + CN(C)C/C=C/C(=O)Nc1cc2c(Nc3ccc(F)c(Cl)c3)ncnc2cc1O[C@H]1CCOC1 [Afatinib]
Second: C=C1C(=CC=C2CCCC3(C)C2CCC3C(C)C=CC(C)C(C)C)CC(O)CC1O (stereo unspecified) [Doxercalciferol] + CN(C)C/C=C/C(=O)Nc1cc2c(Nc3ccc(F)c(Cl)c3)ncnc2cc1O[C@H]1CCOC1 [Afatinib]
The “cell viability of combination” value of the first is lower: 42.1 for the first, 44.8 for the second.

First: CN(C)c1ccc(C(=C2C=CC(=[N+](C)C)C=C2)c2ccc(N(C)C)cc2)cc1.[Cl-] [Crystal Violet] + CN(C)C/C=C/C(=O)Nc1cc2c(Nc3ccc(F)c(Cl)c3)ncnc2cc1O[C@H]1CCOC1 [Afatinib]
Second: Cl.Cl.Fc1ccc(C(c2ccc(F)cc2)N2CCN(CC=Cc3ccccc3)CC2)cc1 [Flunarizine 2HCl] + CN(C)C/C=C/C(=O)Nc1cc2c(Nc3ccc(F)c(Cl)c3)ncnc2cc1O[C@H]1CCOC1 [Afatinib]
The “cell viability of combination” value of the first is lower: 45 for the first, 63.3 for the second.

Compared with CN1CCN(c2ccc(C(=O)/N=c3\[nH][nH]c4ccc(Cc5cc(F)cc(F)c5)cc34)c(NC3CCOCC3)c2)CC1 [Entrectinib] + CN(C)C/C=C/C(=O)Nc1cc2c(Nc3ccc(F)c(Cl)c3)ncnc2cc1O[C@H]1CCOC1 [Afatinib], CC1(C)CCC(c2ccc(Cl)cc2)=C(CN2CCN(c3ccc(C(=O)NS(=O)(=O)c4ccc(NC(CCN5CCOCC5)CSc5ccccc5)c(S(=O)(=O)C(F)(F)F)c4)cc3)CC2)C1 (stereo unspecified) [ABT-263 (Navitoclax)] + CN(C)C/C=C/C(=O)Nc1cc2c(Nc3ccc(F)c(Cl)c3)ncnc2cc1O[C@H]1CCOC1 [Afatinib] is lower in “cell viability of combination” value: 57.5 for the first, 33 for the second.

Compared with Nc1ccn(C2OC(CO)C(O)C2O)c(=O)n1 (stereo unspecified) [Cytarabine] + CN(C)C/C=C/C(=O)Nc1cc2c(Nc3ccc(F)c(Cl)c3)ncnc2cc1O[C@H]1CCOC1 [Afatinib], COc1cccc2c1C(=O)c1c(O)c3c(c(O)c1C2=O)C[C@@](O)(C(C)=O)C[C@@H]3O[C@H]1C[C@H](N)[C@H](O)[C@H](C)O1.Cl [Daunorubicin HCl] + CN(C)C/C=C/C(=O)Nc1cc2c(Nc3ccc(F)c(Cl)c3)ncnc2cc1O[C@H]1CCOC1 [Afatinib] is higher in “cell viability of combination” value: 44.3 for the first, 70.7 for the second.

Compared with Cl.Cl.O=C1c2c(O)ccc(O)c2C(=O)c2c(NCCNCCO)ccc(NCCNCCO)c21 [Mitoxantrone HCl] + CN(C)C/C=C/C(=O)Nc1cc2c(Nc3ccc(F)c(Cl)c3)ncnc2cc1O[C@H]1CCOC1 [Afatinib], CC(C)(C)NC(=O)C1CC2CCCCC2CN1CC(O)C(Cc1ccccc1)NC(=O)C(CC(N)=O)NC(=O)c1ccc2ccccc2n1.CS(=O)(=O)O (stereo unspecified) [Saquinavir mesylate] + CN(C)C/C=C/C(=O)Nc1cc2c(Nc3ccc(F)c(Cl)c3)ncnc2cc1O[C@H]1CCOC1 [Afatinib] is lower in “cell viability of combination” value: 61.6 for the first, 48.2 for the second.

In the case of CCOc1nc2cccc(C(=O)OC(C)OC(=O)OC3CCCCC3)c2n1Cc1ccc(-c2ccccc2-c2nn[nH]n2)cc1 (stereo unspecified) [Candesartan Cilexetil] + CN(C)C/C=C/C(=O)Nc1cc2c(Nc3ccc(F)c(Cl)c3)ncnc2cc1O[C@H]1CCOC1 [Afatinib], the “cell viability of combination” value was 55.5.
